This test concerns the target bovine Gamma-Aminobutyric Acid Type A Receptor BDZ, alpha 5 site (GABARa5), GABRA5 (gene 523515) (UniProt Q08E50). The test is described as follows: NVS_LGIC_bGABARa5: NovaScreen (NVS) Ligand-Gated Ion Channel Assay for bovine Gamma-Aminobutyric Acid Type A Receptor BDZ, alpha 5 site (GABARa5) (AID 2283323). The method, boiled down: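 Radioligand competitive displacement binding on bovine hippocampal membranes, read 1 hr after dosing by filter-based scintillation counting. Primary screen at 25 uM in duplicate; actives (e.g. ≥30% inhibition) then run in concentration-response up to 50 uM.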

Structures are written as SMILES. Inconclusive results are not listed. Activity calls are given as the source filed them. Rule for the calls: active = hit-call score of the fitted dose curve at least 0.9, where 1 is the maximum; inconclusive = response in the unintended direction; inactive = score below 0.9.

Sequence of bovine Gamma-Aminobutyric Acid Type A Receptor BDZ, alpha 5 site (GABARa5), GABRA5 (gene 523515) (Q08E50 whole entry, looked up): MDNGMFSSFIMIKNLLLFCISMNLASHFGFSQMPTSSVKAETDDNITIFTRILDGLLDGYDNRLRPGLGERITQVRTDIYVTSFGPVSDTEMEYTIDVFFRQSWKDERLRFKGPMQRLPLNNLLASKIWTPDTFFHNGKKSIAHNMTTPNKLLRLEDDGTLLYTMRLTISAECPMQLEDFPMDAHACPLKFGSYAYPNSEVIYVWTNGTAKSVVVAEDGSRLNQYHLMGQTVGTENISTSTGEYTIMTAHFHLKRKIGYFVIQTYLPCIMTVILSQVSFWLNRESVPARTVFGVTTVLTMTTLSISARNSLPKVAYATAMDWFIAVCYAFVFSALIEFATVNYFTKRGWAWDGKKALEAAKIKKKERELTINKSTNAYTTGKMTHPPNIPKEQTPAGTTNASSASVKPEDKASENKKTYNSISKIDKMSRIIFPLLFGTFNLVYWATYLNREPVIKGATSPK

Turning to `CNCc1ccc(NC(=O)c2c[nH]c3c2C(=O)CCC3)cc1`, the molecule was called inactive.
